# Reference: the supplement of paper PMC7380943
# Structures can show the parent of a compound that is named as a salt.
# Test system: CLZ3 (HCA2 human fibroblast dual HR-NHEJ reporter)
# Experiment: NHEJ repair efficiency (GFP+ cells) relative to control (log10 fold); higher = more non-homologous end joining
# Settings: 5 µM; doxycycline 0.5 ug/mL
# 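Note: compound given one day ahead of doxycycline, which switches on I-SceI endonuclease to cut the chromosomally integrated reporter and create DSBs.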
row,SMILES,NHEJ repair efficiency (log10)
1,COc1cc(-c2coc3cc4c(c(OC)c3c2=O)OCO4)cc(OC)c1OC [Irisflorentin],-0.0524
2,O=C(O)c1cc(O)c2c(c1)C(=O)c1cccc(O)c1C2=O [Rhein],0.0809
3,COc1ccc(-c2oc3c(CC=C(C)C)c(O[C@@H]4O[C@H](CO)[C@@H](O)[C@H](O)[C@H]4O)cc(O)c3c(=O)c2O[C@@H]2O[C@@H](C)[C@H](O)[C@@H](O)[C@H]2O)cc1 [Icarrin],-0.0369
4,CCCCCCCCC[C@H](O)CC(=O)CCc1ccc(O)c(OC)c1 [10-Gingerol],0.0104
5,O=C1C[C@@H](c2ccc(O)c(O)c2)Oc2cc(O)cc(O)c21 [Eriodictyol],-0.0055
6,COC(=O)C1=CO[C@@H](O[C@@H]2O[C@H](CO)[C@@H](O)[C@H](O)[C@H]2O)[C@H]2[C@@H]1C(=O)C[C@@H]2C [Verbenalin],0.0793
7,CC(C)=CCc1c(-c2ccc(O)cc2O)oc2c([C@H]3C=C(C)C[C@@H](c4ccc(O)cc4O)[C@@H]3C(=O)c3ccc(O)cc3O)c(O)cc(O)c2c1=O [Kuwanon G],0.0109
8,C=CCc1ccc(O)c(-c2ccc(O)c(CC=C)c2)c1 [Honokiol],0.125
9,C=C1CC[C@H]2C(=C)CC[C@H]3C(=C)C(=O)O[C@@H]3[C@@H]12 [Dehydrocostus Lactone],-0.02
10,C[C@H]1O[C@@H](O[C@H]2CC[C@@]3(C)[C@@H](CC[C@]4(C)[C@@H]3C=CC3=C5CC(C)(C)CC[C@]5(CO)[C@H](O)C[C@]34C)[C@]2(C)CO)[C@H](O)[C@@H](O[C@@H]2O[C@H](CO)[C@@H](O)[C@H](O)[C@H]2O)[C@H]1O [Saikosaponin B2],0.0489
11,C[C@@H]1CC[C@@]2(OC1)O[C@H]1C[C@H]3[C@@H]4CC=C5C[C@@H](O)C[C@@H](O)[C@]5(C)[C@H]4CC[C@]3(C)[C@H]1[C@@H]2C [Ruscogenin],-0.0127
12,O=C(/C=C/c1ccc(O)c(O)c1)O[C@@H]1CC(O)(C(=O)O)C[C@@H](OC(=O)/C=C/c2ccc(O)c(O)c2)C1O (stereo partly specified) [Isochlorogenic acid A],0.0485
13,COc1cc(CNC(=O)CCCCCCC(C)C)ccc1O [Dihydrocapsaicin],-0.263
14,O=C(/C=C/c1ccc(O[C@@H]2O[C@H](CO)[C@@H](O)[C@H](O)[C@H]2O)cc1)c1ccc(O)cc1O [Isoliquiritin],-0.0606
15,COc1cc([C@H]2OC[C@H]3[C@@H]2CO[C@@H]3c2ccc(O[C@@H]3O[C@H](CO)[C@@H](O)[C@H](O)[C@H]3O)c(OC)c2)ccc1O[C@@H]1O[C@H](CO)[C@@H](O)[C@H](O)[C@H]1O [PinoresinolDiglucoside],-0.0902
16,c1ccc2c(c1)OC1c3ccccc3OCC21 (stereo unspecified) [Pterocarpan],0.112

row,SMILES,NHEJ repair efficiency (log10)
1,Cc1nc(C)c(C)nc1C [Ligustrazine hydrochloride],0.0819
2,C[C@]12C[C@@H](O)[C@@H]3C[C@@]1(O[C@@H]1O[C@H](CO)[C@@H](O)[C@H](O)[C@H]1O)[C@@]3(COC(=O)c1ccccc1)C(=O)O2 [Albiflorin],0.0446
3,COc1cc(OC)c(CCC(=O)c2ccc(O)cc2)c(OC)c1,-0.0337
4,C=CC1=C(C)/C(=C/c2[nH]c(Cc3[nH]c(/C=C4\NC(=O)C(C)=C4C=C)c(C)c3CCC(=O)O)c(CCC(=O)O)c2C)NC1=O [Bilirubin],-0.0874
5,C[C@@H](CC[C@@]1(O)O[C@H]2C[C@H]3[C@@H]4CC[C@@H]5C[C@@H](O[C@@H]6O[C@H](CO)[C@H](O)[C@H](O)[C@H]6O[C@@H]6O[C@H](CO)[C@@H](O)[C@H](O)[C@H]6O)CC[C@]5(C)[C@H]4CC[C@]3(C)[C@H]2[C@@H]1C)CO[C@@H]1O[C@H](CO)[C@@H](O)[C@H](O)[C@H]1O [Timosaponin b- II],0.192
6,COc1ccc2c(c1O)-c1c(O)c(OC)cc3c1[C@H](C2)[N+](C)(C)CC3 [Magnoflorine hydrochloride],-0.0605
7,COc1ccc2c(c1O)-c1c(O)c(OC)cc3c1[C@H](C2)[N+](C)(C)CC3 [Magnoflorine iodide],0.122
8,COc1cc([C@H]2OC[C@H]3[C@@H]2CO[C@H]3c2ccc(OC)c(OC)c2)ccc1O [Phillygenin],0.129
9,COc1ccc(-c2cc(=O)c3c(O)c(OC)c(O)cc3o2)cc1 [Pectolinarigenin],-0.0149
10,COC(=O)C1=CO[C@@H](O[C@@H]2O[C@H](CO)[C@@H](O)[C@H](O)[C@H]2O)[C@@H]2C(CO)=CC[C@H]12 [Geniposide],-0.0355
11,C/C=C(/C)C(=O)O[C@H]1[C@@H](OC(=O)CC(C)C)c2c(ccc3ccc(=O)oc23)OC1(C)C [Praeruptorin E],-0.0864
12,COc1cc(O)c2c(=O)c3c(O[C@@H]4O[C@H](CO)[C@@H](O)[C@H](O)[C@H]4O)ccc(O)c3oc2c1 [Swertianolin],0.00276
13,Cc1cc(=O)c2c(O)c3c(cc2o1)OC(C)(C)[C@@H](O[C@@H]1O[C@H](CO)[C@@H](O)[C@H](O)[C@H]1O)C3 [Sec-O-Glucosylhamaudol],-0.132
14,CC1(C)CCC2(CO)C(=C3C=CC4C5(C)CCC(OC6OC(COC7OC(CO)C(O)C(O)C7O)C(OC7OC(CO)C(O)C(O)C7O)C(O)C6O)C(C)(CO)C5CCC4(C)C3(C)CC2O)C1 (stereo unspecified) [Clinopodiside A],-0.0569
15,CC[C@H](CC[C@@H](C)[C@H]1CC[C@H]2[C@@H]3CC=C4C[C@@H](O[C@@H]5O[C@H](CO)[C@@H](O)[C@H](O)[C@H]5O)CC[C@]4(C)[C@H]3CC[C@]12C)C(C)C [Daucosterol],-0.00976
